# Experimental data as given in publication PMC11006913.
# Where a chain is given by its changes, count along the chain named.
# Assays:
# Assay in all cases: PBM; 200 nM protein, PBS
# Conditions in all cases: dsDNA, one strand shown
# CRX [1] = molecular target: CRX (Homo sapiens, UniProt O43186 26-111)
# CRX [2] = molecular target: CRX (Homo sapiens, UniProt O43186 26-111, E42D)
# SIX6 = molecular target: T1, SIX6 (Homo sapiens, UniProt O95475 114-200, T165P)
# T1 sequence: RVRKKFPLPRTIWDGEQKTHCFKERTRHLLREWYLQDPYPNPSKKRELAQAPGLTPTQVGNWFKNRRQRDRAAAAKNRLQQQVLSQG
# CRX [3] = molecular target: CRX (Homo sapiens, UniProt O43186 26-111, R41L)
# Chain of CRX (Homo sapiens, UniProt O43186 26-111, R41L) (O43186 26-111 R41L): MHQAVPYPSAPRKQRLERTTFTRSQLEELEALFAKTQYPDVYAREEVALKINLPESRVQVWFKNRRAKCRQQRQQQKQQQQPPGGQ
# PAX4 [4] = molecular target: T2, PAX4 (Homo sapiens, UniProt O43316 9-242, R200K)
# T2 sequence: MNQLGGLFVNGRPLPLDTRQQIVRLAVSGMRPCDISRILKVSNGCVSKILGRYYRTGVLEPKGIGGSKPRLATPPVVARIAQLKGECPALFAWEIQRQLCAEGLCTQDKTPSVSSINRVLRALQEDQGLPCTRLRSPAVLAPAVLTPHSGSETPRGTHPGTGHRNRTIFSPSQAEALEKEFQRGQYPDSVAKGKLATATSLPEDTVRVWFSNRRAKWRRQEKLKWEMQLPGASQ
# PAX4 [5] = molecular target: T3, PAX4 (Homo sapiens, UniProt O43316 9-242)
# T3 sequence: T2 sequence with K192R
# NKX2-6 [6] = molecular target: T4, NKX2-6 (Homo sapiens, UniProt A6NCS4 118-204)
# T4 sequence: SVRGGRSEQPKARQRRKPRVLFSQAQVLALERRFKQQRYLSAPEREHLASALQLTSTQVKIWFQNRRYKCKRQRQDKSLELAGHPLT
# PAX4 [7] = molecular target: T5, PAX4 (Homo sapiens, UniProt O43316 9-242, R200Q)
# T5 sequence: T2 sequence with K192Q
# PAX4 [8] = molecular target: T6, PAX4 (Homo sapiens, UniProt O43316 9-242, F177V)
# T6 sequence: T2 sequence with F169V, K192R
# PAX4 [9] = molecular target: T7, PAX4 (Homo sapiens, UniProt O43316 9-242, F177Y)
# T7 sequence: T2 sequence with F169Y, K192R
# NKX2-6 [10] = molecular target: T8, NKX2-6 (Homo sapiens, UniProt A6NCS4 118-204, F151L)
# T8 sequence: T4 sequence with F34L
# PAX4 [11] = molecular target: T9, PAX4 (Homo sapiens, UniProt O43316 9-242, R227W)
# T9 sequence: T2 sequence with K192R, R219W
# HOXC10 [12] = molecular target: HOXC10 (Homo sapiens, UniProt Q9NYD6 254-340)
# Chain of HOXC10 (Homo sapiens, UniProt Q9NYD6 254-340) (Q9NYD6 254-340): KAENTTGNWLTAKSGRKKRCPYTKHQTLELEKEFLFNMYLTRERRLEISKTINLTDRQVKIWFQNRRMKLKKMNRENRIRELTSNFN
# ALX3 = ALX3 (Homo sapiens, UniProt O95076 139-225, N203Q)
# Chain of ALX3 (O95076 139-225 N203Q): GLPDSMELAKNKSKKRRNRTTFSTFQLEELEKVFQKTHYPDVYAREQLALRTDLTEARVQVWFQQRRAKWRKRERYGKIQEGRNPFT
# HOXC10 [13] = molecular target: HOXC10 (Homo sapiens, UniProt Q9NYD6 254-340, K271E)
# Chain of HOXC10 (Homo sapiens, UniProt Q9NYD6 254-340, K271E) (Q9NYD6 254-340 K271E): as the sequence (Q9NYD6 254-340) above, with K18E counted along it
# HOXA2 [14] = molecular target: HOXA2 (Homo sapiens, UniProt O43364 129-215, R185T)
# Chain of HOXA2 (Homo sapiens, UniProt O43364 129-215, R185T) (O43364 129-215 R185T): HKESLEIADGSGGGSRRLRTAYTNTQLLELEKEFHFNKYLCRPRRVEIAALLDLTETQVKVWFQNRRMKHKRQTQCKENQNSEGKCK
# HOXA2 [15] = molecular target: HOXA2 (Homo sapiens, UniProt O43364 129-215, R185K)
# Chain of HOXA2 (Homo sapiens, UniProt O43364 129-215, R185K) (O43364 129-215 R185K): as the sequence (O43364 129-215 R185T) above, with T57K counted along it
# HOXA2 [16] = molecular target: HOXA2 (Homo sapiens, UniProt O43364 129-215, Y150S)
# Chain of HOXA2 (Homo sapiens, UniProt O43364 129-215, Y150S) (O43364 129-215 Y150S): as the sequence (O43364 129-215 R185T) above, with Y22S, T57R counted along it
# HOXA2 [17] = molecular target: HOXA2 (Homo sapiens, UniProt O43364 129-215)
# Chain of HOXA2 (Homo sapiens, UniProt O43364 129-215) (O43364 129-215): as the sequence (O43364 129-215 R185T) above, with T57R counted along it
# PITX2 = PITX2 (Homo sapiens, UniProt Q99697 72-157)
# HOXB6 [18] = molecular target: HOXB6 (Homo sapiens, UniProt P17509 132-218, K202E)
# Chain of HOXB6 (Homo sapiens, UniProt P17509 132-218, K202E) (P17509 132-218 K202E): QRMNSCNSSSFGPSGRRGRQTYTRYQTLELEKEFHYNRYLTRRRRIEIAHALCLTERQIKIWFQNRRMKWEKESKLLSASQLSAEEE
# HOXB6 [19] = molecular target: HOXB6 (Homo sapiens, UniProt P17509 132-218)
# Chain of HOXB6 (Homo sapiens, UniProt P17509 132-218) (P17509 132-218): as the sequence (P17509 132-218 K202E) above, with E71K counted along it
# Chain of CRX (Homo sapiens, UniProt O43186 26-111, E42D) (O43186 26-111 E42D): as the sequence (O43186 26-111 R41L) above, with L16R, E17D counted along it
# Chain of CRX (Homo sapiens, UniProt O43186 26-111) (O43186 26-111): as the sequence (O43186 26-111 R41L) above, with L16R counted along it
sequence,measurement,setting,value
GGTTAAAC,binding signal,CRX [1],"10.2 upbm affinity estimate (log intensity, higher = more binding, comparable within an allelic series)"
same,binding signal,CRX [2],"9.96 upbm affinity estimate (log intensity, higher = more binding, comparable within an allelic series)"
GATTAACA,binding signal,CRX [1],"12.9 upbm affinity estimate (log intensity, higher = more binding, comparable within an allelic series)"
same,binding signal,CRX [2],"12.5 upbm affinity estimate (log intensity, higher = more binding, comparable within an allelic series)"
GCGGATCA,binding signal,CRX [1],"11.3 upbm affinity estimate (log intensity, higher = more binding, comparable within an allelic series)"
same,binding signal,SIX6,"9.3 upbm affinity estimate (log intensity, higher = more binding, comparable within an allelic series)"
same,binding signal,CRX [2],"11.2 upbm affinity estimate (log intensity, higher = more binding, comparable within an allelic series)"
same,binding signal,CRX [3],"10.8 upbm affinity estimate (log intensity, higher = more binding, comparable within an allelic series)"
CCGGTCCC,binding signal,CRX [1],"8.46 upbm affinity estimate (log intensity, higher = more binding, comparable within an allelic series)"
same,binding signal,PAX4 [4],"9.29 upbm affinity estimate (log intensity, higher = more binding, comparable within an allelic series)"
same,binding signal,PAX4 [5],"9.34 upbm affinity estimate (log intensity, higher = more binding, comparable within an allelic series)"
same,binding signal,CRX [2],"8.54 upbm affinity estimate (log intensity, higher = more binding, comparable within an allelic series)"
same,binding signal,NKX2-6 [6],"9.32 upbm affinity estimate (log intensity, higher = more binding, comparable within an allelic series)"
same,binding signal,PAX4 [7],"9.4 upbm affinity estimate (log intensity, higher = more binding, comparable within an allelic series)"
same,binding signal,PAX4 [8],"9.28 upbm affinity estimate (log intensity, higher = more binding, comparable within an allelic series)"
same,binding signal,PAX4 [9],"9.27 upbm affinity estimate (log intensity, higher = more binding, comparable within an allelic series)"
same,binding signal,NKX2-6 [10],"9.15 upbm affinity estimate (log intensity, higher = more binding, comparable within an allelic series)"
same,binding signal,PAX4 [11],"9.3 upbm affinity estimate (log intensity, higher = more binding, comparable within an allelic series)"
same,binding signal,CRX [3],"8.54 upbm affinity estimate (log intensity, higher = more binding, comparable within an allelic series)"
CCTTATTA,binding signal,CRX [1],"11 upbm affinity estimate (log intensity, higher = more binding, comparable within an allelic series)"
same,binding signal,HOXC10 [12],"11.3 upbm affinity estimate (log intensity, higher = more binding, comparable within an allelic series)"
same,binding signal,CRX [2],"10.9 upbm affinity estimate (log intensity, higher = more binding, comparable within an allelic series)"
same,binding signal,ALX3,"8.6 upbm affinity estimate (log intensity, higher = more binding, comparable within an allelic series)"
same,binding signal,HOXC10 [13],"11.2 upbm affinity estimate (log intensity, higher = more binding, comparable within an allelic series)"
same,binding signal,CRX [3],"10.4 upbm affinity estimate (log intensity, higher = more binding, comparable within an allelic series)"
CCGGGGCG,binding signal,CRX [1],"8.1 upbm affinity estimate (log intensity, higher = more binding, comparable within an allelic series)"
same,binding signal,HOXA2 [14],"7.04 upbm affinity estimate (log intensity, higher = more binding, comparable within an allelic series)"
same,binding signal,CRX [2],"8.23 upbm affinity estimate (log intensity, higher = more binding, comparable within an allelic series)"
same,binding signal,HOXA2 [15],"10 upbm affinity estimate (log intensity, higher = more binding, comparable within an allelic series)"
same,binding signal,HOXA2 [16],"10.3 upbm affinity estimate (log intensity, higher = more binding, comparable within an allelic series)"
same,binding signal,CRX [3],"8.38 upbm affinity estimate (log intensity, higher = more binding, comparable within an allelic series)"
same,binding signal,HOXA2 [17],"7 upbm affinity estimate (log intensity, higher = more binding, comparable within an allelic series)"
TGTGTTAA,binding signal,CRX [1],"10.4 upbm affinity estimate (log intensity, higher = more binding, comparable within an allelic series)"
same,binding signal,CRX [2],"10.2 upbm affinity estimate (log intensity, higher = more binding, comparable within an allelic series)"
CTAACTCC,binding signal,CRX [1],"9.81 upbm affinity estimate (log intensity, higher = more binding, comparable within an allelic series)"
same,binding signal,CRX [2],"9.62 upbm affinity estimate (log intensity, higher = more binding, comparable within an allelic series)"
ATTAATCC,binding signal,CRX [1],"13.5 upbm affinity estimate (log intensity, higher = more binding, comparable within an allelic series)"
same,binding signal,PAX4 [4],"11.6 upbm affinity estimate (log intensity, higher = more binding, comparable within an allelic series)"
same,binding signal,CRX [2],"13.6 upbm affinity estimate (log intensity, higher = more binding, comparable within an allelic series)"
same,binding signal,PITX2,"13.4 upbm affinity estimate (log intensity, higher = more binding, comparable within an allelic series)"
same,binding signal,PAX4 [9],"10.9 upbm affinity estimate (log intensity, higher = more binding, comparable within an allelic series)"
same,binding signal,CRX [3],"13.5 upbm affinity estimate (log intensity, higher = more binding, comparable within an allelic series)"
AATGCTAA,binding signal,CRX [1],"10.4 upbm affinity estimate (log intensity, higher = more binding, comparable within an allelic series)"
same,binding signal,PAX4 [5],"10.9 upbm affinity estimate (log intensity, higher = more binding, comparable within an allelic series)"
same,binding signal,CRX [2],"10.3 upbm affinity estimate (log intensity, higher = more binding, comparable within an allelic series)"
same,binding signal,PAX4 [8],"10.1 upbm affinity estimate (log intensity, higher = more binding, comparable within an allelic series)"
same,binding signal,PAX4 [9],"10.2 upbm affinity estimate (log intensity, higher = more binding, comparable within an allelic series)"
same,binding signal,PAX4 [11],"10.2 upbm affinity estimate (log intensity, higher = more binding, comparable within an allelic series)"
AGCTCAGG,binding signal,CRX [1],"9.99 upbm affinity estimate (log intensity, higher = more binding, comparable within an allelic series)"
same,binding signal,CRX [2],"9.91 upbm affinity estimate (log intensity, higher = more binding, comparable within an allelic series)"
GGGACCCC,binding signal,CRX [1],"8.14 upbm affinity estimate (log intensity, higher = more binding, comparable within an allelic series)"
same,binding signal,HOXB6 [18],"8.9 upbm affinity estimate (log intensity, higher = more binding, comparable within an allelic series)"
same,binding signal,CRX [2],"8.1 upbm affinity estimate (log intensity, higher = more binding, comparable within an allelic series)"
same,binding signal,CRX [3],"8.05 upbm affinity estimate (log intensity, higher = more binding, comparable within an allelic series)"
same,binding signal,HOXB6 [19],"9.08 upbm affinity estimate (log intensity, higher = more binding, comparable within an allelic series)"
